Compound activity as filed in PubChem.
Only a selection was taken, and hits are over-represented in it overall.
Glioma ERSR ind: ER stress response induction in glioma | U87-MG GRP78 promoter luciferase reporter, 16 h | Potency, µM, most hits filed as activators | AID 602332 | 0.02% of 420,000 active; note: series mostly up to about 76 µM; nearly all actives have a fitted effect of over 35% in size
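ERSR induction read as luciferase luminescence (Bright-Glo, 10 min at room temperature) in stably transfected human U87-MG glioma cells exposed to compounds for 16 h, using GRP78 as sensor.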
G9a inh: blocks human histone lysine methyltransferase G9a; Q96KQ7; G9a H3K9 monomethylation, AlphaScreen, 2 h; Potency, µM (doses to about 102 µM), actives largely listed as inhibitors; 8.8% of 350,000 active; AID 504332; note: nearly all actives have a fitted effect of over 75% in size
Target sequence (Q96KQ7 913-1193 limits assumed): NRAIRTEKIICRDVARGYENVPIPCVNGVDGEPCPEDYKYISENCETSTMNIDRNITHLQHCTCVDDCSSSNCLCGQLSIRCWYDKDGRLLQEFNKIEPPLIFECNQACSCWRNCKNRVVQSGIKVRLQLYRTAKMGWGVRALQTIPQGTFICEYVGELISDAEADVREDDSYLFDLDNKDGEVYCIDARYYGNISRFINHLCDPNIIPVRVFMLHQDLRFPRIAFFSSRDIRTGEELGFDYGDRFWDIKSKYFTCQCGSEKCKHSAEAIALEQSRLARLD
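Readings reflect AlphaScreen signal from monomethyl-H3K9 antibody detection. HMT at 20 nM; substrate b-H3K9 500 nM; cofactor SAM 20 uM; 2 h RT reaction; compounds tested as titrations in qHTS with 15 min preincubation.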
Sfp inh: inhibitors of Bacillus subtilis Sfp phosphopantetheinyl transferase. 3.5% of 310,000 active. Q9F4F7. Potency, µM, most hits filed as inhibitors. Biochemical Sfp PPTase activity, qHTS;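 note: the enzyme is Sfp with the accession as filed and its product quenches rhodamine fluorescence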
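Compounds were incubated with enzyme (final 15 nM) for 15 min at room temperature before substrate addition started the reaction. Fluorescence at 525 nm excitation, 598 nm emission was recorded immediately and after 30 minutes.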
VDR inhibitor: blocks the human vitamin D receptor; Potency, µM, most hits filed as inhibitors; P11473; AID 504847; VDR-SRC2-3 peptide fluorescence polarization, 2 h; 0.93% of 400,000 active
Target sequence (P11473 whole entry, looked up): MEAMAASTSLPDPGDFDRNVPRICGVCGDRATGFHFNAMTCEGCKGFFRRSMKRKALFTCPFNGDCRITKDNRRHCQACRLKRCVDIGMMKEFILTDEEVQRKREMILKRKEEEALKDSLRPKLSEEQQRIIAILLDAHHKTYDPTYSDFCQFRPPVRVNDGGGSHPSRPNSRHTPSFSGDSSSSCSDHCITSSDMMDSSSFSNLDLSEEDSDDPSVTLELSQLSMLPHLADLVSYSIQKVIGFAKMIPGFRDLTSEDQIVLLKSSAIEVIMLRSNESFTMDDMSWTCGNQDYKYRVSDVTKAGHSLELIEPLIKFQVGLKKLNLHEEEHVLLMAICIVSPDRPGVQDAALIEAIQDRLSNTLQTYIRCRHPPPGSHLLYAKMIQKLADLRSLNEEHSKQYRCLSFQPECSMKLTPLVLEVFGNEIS
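VDR–SRC2-3 interaction, FP format. Cmpds 23 nl via pintool, brief spin, 2 h ambient incubation.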
ALOX12 inh: blocks human arachidonate 12S-lipoxygenase; P18054; 1.1% of 580,000 active; AID 1671190; purified 12hLO, xylenol orange hydroperoxide absorbance; Potency, µM (titrated, usually from 108 µM), hits mostly inhibitors
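Purified human 12hLO at 150 nM in 25 mM Hepes, 0.01% Triton X-100, pH 7.0, preincubated 15 min at room temperature with compound. Reaction started with 40 uM arachidonic acid, 30 min at room temperature. Hydroperoxide measured by Fe-xylenol orange, 573/405 nm absorbance ratio.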
Numbers stand for hits; i = inactive; ? = inconclusive; nt = no result shown; [ ] = another dose, or the depositor's remark. Calls come from the whole dose curve; as a rule, active = well fitted curve in the direction sought with a large enough effect; inconclusive = small, poorly fitted or top-dose-only effect, or another doubt; inactive = no such curve, though single readings can be large; an effect the other way counts as inactive or inconclusive.

SMILES	Glioma ERSR ind	G9a inh	Sfp inh	VDR inhibitor	ALOX12 inh
Cc1ccc(N/N=C/C=C/c2ccco2)cc1	i	nt	nt	i	?
CC(C)(C)C(=O)CSc1ncccn1	i	?	44.7µM	?	?
COc1ccc(N2C(=O)[C@H]3CCC=C[C@H]3[C@@H]2c2ccccc2Br)cc1	i	i	i	?	?
COc1ccc(CNC(=O)C(C)Sc2ccc(S(=O)(=O)N3CCOCC3)cn2)cc1 (configuration not stated)	i	32µM	nt	i	i
COc1cc(CNCc2ccccc2)ccc1OCC(O)c1ccccc1 (configuration not stated)	i	11µM	i	i	i
NC(C(=O)O)[C@H](O)C(=O)O (some centres not stated)	i	i	56µM	i	i
C=C(C)CCOC(=O)C(CC(=O)O)NCc1ccco1 (configuration not stated)	i	11µM	?	i	i
CCNC(=O)CSc1nnc(-c2ccccc2)n1-c1ccc(OCC)cc1	i	50.1µM	i	i	i
C=CCn1c(=O)[nH]c2nc3cc(N=CN(C)C)c(C)cc3nc2c1=O	i	?	50.1µM	i	?
CCCCn1cnc2c(=S)nc(N)[nH]c21	i	6.3µM	14µM	i	?
O=S(=O)(c1cccc(-c2n[nH]c(=S)n2C2CCCC2)c1)N1CCOCC1	i	10µM	i	i	?
COC(=O)c1ccccc1NC(=S)NC(=O)c1ccc2c(c1)OCO2	i	40µM	i	?	?
COc1cc(C=C(c2nc3ccccc3s2)c2nc3ccccc3s2)ccc1O	i	3.55µM	i	i	?
C[C@@H](NC(=O)c1cccnc1)c1onc(-c2ccc(F)cc2)c1C(=O)O	nt	nt	nt	nt	18µM
CC(NC(=O)COc1cccc(Br)c1)C(=O)O (configuration not stated)	i	50µM	i	i	i
Cc1ccsc1C(=O)N1CCC2(CC1)N=C(c1ccc(Cl)cc1)NO2	nt	nt	nt	nt	i
O=C(Nc1ccc2nc(-c3ccco3)c(-c3ccco3)nc2c1)NC1CC1	i	?	5µM	71µM	nt
CCNC(=O)CN1CCN(C(C(=O)O)c2c[nH]c3ccc(Cl)cc23)CC1 (configuration not stated)	nt	nt	nt	nt	i
O=C(NCCn1cccc1-c1nc(-c2ccc3c(c2)OCO3)no1)C1(c2ccccc2)CC1	nt	nt	nt	nt	i
CN(C)CCN(C(=O)c1ccc(N2C(=O)CCC2=O)cc1)c1nc2cc3c(cc2s1)OCO3	i	39.8µM	i	i	i
CCOc1cc(/C=C/c2nc3cc(C)c(C)cc3s2)ccc1OCC(=O)N1CCOCC1	i	12.6µM	?	i	i
Cc1ccc(C(=O)Nc2ccc(CCC(=O)N(C)C)cc2)cc1	nt	nt	nt	nt	i
COc1cccc(C2CC(=O)N3CN(c4cccc(Cl)c4C)CSC3=C2C#N)c1OC (configuration not stated)	i	1.78µM	3.55µM	22.4µM	7.94µM
CC1(C)CC(N2CCN(c3ccccc3)CC2)=CC(=[N+]2CCCC2)C1	i	45µM	i	i	?
Cc1cccc(NC(=S)N(Cc2ccc(Br)cc2)Cc2ccc(C(=O)O)cc2)c1	i	?	i	i	i
SMILES	Glioma ERSR ind	G9a inh	Sfp inh	VDR inhibitor	ALOX12 inh
O=C1CSC(=Nc2cccc(C(=O)O)c2)N1	i	nt	i	i	i
O=C(COC(=O)/C=C/c1ccc(F)cc1)Nc1cccc(S(=O)(=O)N2CCCC2)c1	i	i	i	i	i
COc1ccc(CCNC(=O)c2nn(Cc3ccccc3)c(=O)c3ccccc23)cc1	nt	nt	nt	nt	i
CCN1CCN(c2nc3c(c(=O)n(C)c(=O)n3C)n2CC(N)=O)CC1	nt	nt	nt	nt	i
CCC(NC(=O)c1cccs1)c1ccccc1 (configuration not stated)	nt	nt	nt	nt	i
Cc1ccccc1C(C)NC(=O)CN1CCN(c2ccc([N+](=O)[O-])c3cnccc23)CC1 (configuration not stated)	nt	nt	nt	nt	i
COc1cc(/C=N/OCc2cccc3ccccc23)ccc1OCc1ccc(Cl)cc1	nt	nt	nt	nt	i
Cc1ccccc1N1CC(O)(c2ccccc2)[N+]2=C1SCC2 (configuration not stated)	i	32µM	i	i	?
Cc1ccc2c(=O)cc(C(=O)NCC(c3ccco3)N3CCOCC3)oc2c1C (configuration not stated)	nt	nt	nt	nt	i
NC(=O)[C@@H]1CCCNc2c(I)cc([N+](=O)[O-])cc2C(=O)N[C@@H](CCC(=O)O)C(=O)N[C@@H](CO)C(=O)N1	i	35µM	i	i	nt
COc1ccc2c(c1)c(/C=N/Nc1nc3ccccc3[nH]1)c(C)n2C	i	nt	11µM	i	i
O=S(=O)(NCc1ccc(N2CCOCC2)nc1)c1cc(C(F)(F)F)cc(C(F)(F)F)c1	nt	nt	nt	nt	7.08µM
O=S(=O)(Nc1nc2ccccc2nc1Nc1ccc2c(c1)OCO2)c1ccccc1	i	40µM	i	i	i
O=C1NCCCCCCN(Cc2ccncc2)[C@@H]2CN(C(=O)c3cccs3)CC[C@@H]12	nt	nt	nt	nt	i
CCN(CC)C(=O)c1cccc(-c2csc(C(O)c3ccco3)n2)c1 (configuration not stated)	i	nt	nt	nt	?
CC(=O)N1CCc2cc(S(=O)(=O)NCCCC(=O)N3CCC(CCOc4ccccc4)C3)ccc21 (configuration not stated)	nt	nt	nt	nt	i
COc1cc(NC(=O)C2CC2)c(C(=O)O)cc1OC	i	50.1µM	i	i	i
CCN(CC)C(=O)C1CCCN(Cc2ccccc2C(F)(F)F)C1 (configuration not stated)	i	?	i	i	?
Cc1c(C(N)=O)sc(NC(=O)C2CCCO2)c1C(=O)OC(C)C (configuration not stated)	nt	nt	nt	nt	i
CN(CC(=O)Nc1ccccc1C(=O)NC1CC1)Cc1ccccc1F	i	i	nt	i	i
COC(=O)[C@@H](NC(=O)Nc1ccc2oc(-c3cccnc3)nc2c1)C(C)C	nt	nt	nt	nt	i
CCCc1noc(-c2ccn3c(CNC(=O)c4ccc(CC)cc4)nnc3c2)n1	nt	nt	nt	nt	39.8µM
CCCc1nc2ccccc2c(NC(=O)CN(CC)CC)c1CC	i	50.1µM	56.2µM	i	?
CC1=NN(c2ccccc2)C(=O)/C1=C/C=C/c1ccccc1	i	5µM	i	?	i
Clc1cccc(C2Nc3cccc4cccc(c34)N2)c1	i	nt	i	i	3.5µM
SMILES	Glioma ERSR ind	G9a inh	Sfp inh	VDR inhibitor	ALOX12 inh
COc1ccc(N(C(=O)c2ccco2)C(C(=O)NC2CCCC2)c2ccncc2)cc1OC (configuration not stated)	i	71µM	i	i	i
Cc1noc(-c2ccccc2[N+](=O)[O-])c1-c1ccccc1[N+](=O)[O-]	nt	nt	nt	nt	i
Cc1c(C(=O)Nc2nc3ccccc3[nH]2)oc2ccc(Br)cc12	i	i	14µM	i	i
COCCN[C@@H]1C[C@@H]2c3[nH]c4ccccc4c3C[C@@H](C(=O)OC)N2[C@H](c2ccc(F)c(F)c2)C1	nt	nt	nt	nt	i
CCSCc1ccc(C(=O)O)cc1	nt	nt	nt	nt	i
CCN1C(SCC(=O)Nc2ccccc2)=NS(=O)(=O)c2ccccc21	nt	nt	nt	nt	i
